Rows were chosen to be rich in hits. Some 2.6% of all compounds tested hit in one or more screens of this group.
S2 tox: viability counter-screen for ATXN expression inhibitors. 400,000 compounds, 0.49% hits. S2 cells (HEK-293 line with an ATXN2-luciferase reporter) viability, CellTiter-Fluor protease fluorescence, 24 h. Potency, µM (doses to about 56.7 µM), most hits filed as cytotoxic. AID 651635; note: potency is the fitted concentration of half-maximal effect; nearly all actives have a fitted effect of over 40% in size
ATXN2 expr inh: reduces ATXN2 reporter expression in HEK-293 cells; HEK-293 ATXN2-luciferase reporter, luminescence, 24 h; Potency, µM (titrated, usually from 57 µM), for the others: at the highest dose activity change, negative = inhibition, most hits filed as inhibitors; 360,000 compounds, 0.72% hits; AID 1745845; note: potency is the fitted concentration of half-maximal effect; % is set by controls: 0 for no effect and ±100 for the full control effect; nearly all actives have a fitted effect of over 55% in size
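ATXN2-luciferase reporter cells (luciferase flanked by upstream and downstream ATXN2 gene portions) were treated 24 h at 37 °C with compounds at up to 57 uM. SteadyGlo luminescence gave expression; GF-AFC fluorescence gave viability.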
HepG2 tox-1: counter-screen for TGF-b inhibitors: cytotoxicity in HepG2 cells; HepG2 CAGA-GFP viability, ATP luminescence, 18 h; 410,000 compounds, 0.76% hits; AID 588856; Potency, µM (highest dose often 46.1 µM), without a hit: top-dose activity change, negative = cytotoxicity, most hits filed as cytotoxic; note: potency is the fitted concentration of half-maximal effect
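CellTiter-Glo luminescence gave cytotoxicity after 18 hours at 37 degrees C. The cells were HepG2 CAGA-GFP in 1% FBS DMEM, stimulated with 500 pg/mL TGF-beta after compound addition. %Activity was normalised to no-cell wells (complete cell-killing) and DMSO (no toxicity), and curves were fitted and classified.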
Giardia killer: Giardia lamblia killing; Giardia lamblia trophozoite viability; activity change, % at 7.66 µM, hits read low; 340,000 compounds, 0.15% hits; AID 540267; in the data active = activity change below about -80%; inconclusive = between about -30% and that limit;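 note: parasites exposed to compound for two days anaerobically before the ATP read; % is set by controls: 0 for no effect and ±100 for the full control effect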
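ATP-content bioluminescence gauges trophozoite survival. Cells (100/well) receive compound and incubate anaerobically for 48 hrs at 37 deg C; detection reagent follows for 15-30 min at room temperature.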
TGFb inhibitor: inhibitors of TGF-b signaling; HepG2 CAGA-GFP TGF-b/SMAD3 reporter, GFP fluorescence, 18 h; TGF-beta stimulated, 500 pg/mL final; AID 588855; Potency, µM (series often up to 46.1 µM), without a hit: at the highest dose activity, negative = inhibition, usual class: inhibitors; 410,000 compounds, 1.2% hits; note: potency is the fitted concentration of half-maximal effect; % is set by controls: 0 for no effect and ±100 for the full control effect; nearly all actives have a fitted effect of over 65% in size
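Smad-responsive CAGA-GFP expression was quantified in HEPG2 cells exposed to compounds and 500 pg/mL final TGF-beta for 18 h at 37 degrees C; unstimulated wells defined full inhibition.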
uPA surface inh: inhibitors of cell surface uPA generation | cell surface uPA generation assay, qHTS | Potency, µM (doses to about 38.3 µM), without a hit: at the highest dose activity change, negative = inhibition, usual class: inhibitors | 330,000 compounds, 0.31% hits | AID 540303; active = well fitted inhibition curve with a large enough effect; inconclusive = small, poorly fitted or top-dose-only effect; inactive = no such curve, though single readings can be large or run the other way; tested in mouse RAW 264.7 cells; note: potency is the fitted concentration of half-maximal effect; % is set by controls: 0 for no effect and ±100 for the full control effect; nearly all actives have a fitted effect of over 55% in size
TGFb confirm: TGF-b pathway inhibition, cherry-pick retest. HepG2 CAGA-GFP TGF-b reporter, GFP fluorescence, 18 h; cells stimulated with TGF-beta, 500 pg/mL. shares compounds with TGFb inhibitor. AID 720534. 1,600 compounds, 63% hits. Potency, µM (series often up to 46.1 µM), for the others: at the highest dose activity, negative = inhibition, actives largely listed as inhibitors; note: potency is the fitted concentration of half-maximal effect; % is set by controls: 0 for no effect and ±100 for the full control effect; nearly all actives have a fitted effect of over 65% in size
HepG2 tox-2: toxic to HepG2 cells in TGF-b counterscreen. HepG2 CAGA-GFP viability, ATP luminescence, 18 h; cells stimulated with TGF-beta, 500 pg/mL. shares compounds with TGFb inhibitor. 1,600 compounds, 27% hits. Potency, µM (titrated, usually from 46.1 µM), for the others: at the top dose activity, negative = cytotoxicity, hits mostly inhibitors; note: potency is the fitted concentration of half-maximal effect; % is set by controls: 0 for no effect and ±100 for the full control effect; nearly all actives have a fitted effect of over 70% in size
TGFb CCL64 inh: blocks TGF-b signaling in CCL64 reporter cells; CCL64 CAGA-GFP reporter, TGF-b stimulated, GFP fluorescence, 18 h; 1,600 compounds, 41% hits; Potency, µM (top dose mostly 46.1 µM), without a hit: at the top dose activity, negative = inhibition, hits mostly inhibitors; shares compounds with TGFb inhibitor; note: potency is the fitted concentration of half-maximal effect; nearly all actives have a fitted effect of over 65% in size
TGFb COP inh: TGF-b inhibition validated with COP promoter; shares compounds with TGFb inhibitor; HepG2 COP-GFP TGF-b reporter, GFP fluorescence, 18 h; cells stimulated by added recombinant TGF-beta; Potency, µM (highest dose often 46.1 µM), without a hit: top-dose activity, negative = inhibition, actives largely listed as inhibitors; 1,600 compounds, 3% hits; AID 720537; note: potency is the fitted concentration of half-maximal effect; nearly all actives have a fitted effect of over 70% in size
Starred values were filed as active, the others as inactive; i = inactive; ? = inconclusive; . = not tested or not shown. Unless noted, calls come from the whole dose curve; as a rule, active = well fitted curve in the direction sought with a large enough effect; inconclusive = small, poorly fitted or top-dose-only effect, or another doubt; inactive = no such curve, though single readings can be large; an effect the other way counts as inactive or inconclusive.

SMILES	S2 tox	ATXN2 expr inh	HepG2 tox-1	Giardia killer	TGFb inhibitor	uPA surface inh	TGFb confirm	HepG2 tox-2	TGFb CCL64 inh	TGFb COP inh
COc1ccc(C(NC(=O)C(C)C)c2ccc3cccnc3c2O)cc1 (stereo not drawn)	i	3.16µM*	-38.0%	19.5	4.47µM*	6.7%	-12.6%	?	7.31µM*	35.1%
COc1cc(C(=O)NCC(c2ccc(F)cc2)N2CCOCC2)ccc1OCc1ccccc1Cl (stereo not drawn)	i	-9.1%	-16.0%	7.6	20µM*	?	?	?	?	67.8%
OC(COC(c1ccccc1)c1ccccc1)CN1CCN(c2cccc(Cl)c2)CC1 (stereo not drawn)	?	-11.9%	-13.3%	-3.2	15.8µM*	6.0%	18.4µM*	?	?	41.2%
CN(C)S(=O)(=O)N1CCc2ccc(NC(=O)c3ccc(C(F)(F)F)cc3)cc2C1	i	-8.8%	-38.3%	-21.0	?	?	-0.3%	?	-24.2%	0.8%
COCCNc1nc(NCCNC(C)=O)c2sc(-c3ccccc3)cc2n1	i	-9.2%	-36.4%	.	-31.1%	.	.	.	.	.
CN(c1ccc(F)cc1)S(=O)(=O)c1ccc(Cl)c(C(=O)Nc2ccncc2)c1	?	-16.3%	-19.2%	10.0	?	-9.0%	.	.	.	.
COC1C=COC2(C)Oc3c(C)c(O)c4c(O)c(c(CN5CCN(C)CC5)c(O)c4c3C2=O)NC(=O)C(C)=CC=CC(C)C(O)C(C)C(O)C(C)C(OC(C)=O)C1C (stereo not drawn)	i	14.7%	8.0%	-5.3	-9.3%	1.7%	.	.	.	.
O=C(c1ccc(Br)cc1)N(Cc1nc2ccccc2c(=O)[nH]1)C1CCCC1	i	-33.4%	-13.3%	-9.4	11.2µM*	1.5%	23.1µM*	-24.7%	-9.6%	19.4%
Cc1cc(C(=O)Nc2ccccc2-c2nc(CNC(=O)c3cc4ccccc4cn3)c(C)o2)c(C)o1	i	.	.	.	.	.	.	.	.	.
COC1=C2C[C@H](C)C[C@H](OC)[C@@H](O)[C@@H](C)C=C(C)[C@H](OC(N)=O)[C@@H](OC)C=CC=C(C)C(=O)NC(=CC1=O)C2=O	.	.	-41.0%	6.2	?	.	.	.	.	.
CC(Nc1nc(-c2ccc(Cl)cc2)cs1)c1nc2cc(Cl)c(N3CCCCC3)cc2n1CCOCCO (stereo not drawn)	?	?	-30.0%	17.0	20µM*	?	?	?	18.4µM*	70.7%
CCCOc1ccc(C(=O)NCCO)cc1	i	1.6%	-0.2%	-7.1	-2.4%	2.9%	.	.	.	.
CCCn1c(C(C)Nc2nc(-c3ccc(C)cc3)cs2)nc2ccccc21 (stereo not drawn)	?	-14.6%	-16.5%	-16.2	11.2µM*	-22.0%	?	?	?	42.7%
CCc1nc2ccc(C(=O)N3CCN(c4cccc(C(F)(F)F)c4)CC3)cc2nc1CC	i	-19.1%	-11.9%	-5.6	20µM*	0.6%	?	-23.6%	?	15.9%
COc1ccc(C(NC(=O)CN2C(=O)NC3(CCc4ccccc43)C2=O)c2ccccc2)cc1 (stereo not drawn)	?	.	-8.9%	-6.2	?	-14.0%	?	-13.2%	-22.5%	-9.7%

Assay outcomes deposited in PubChem BioAssay by National Center for Advancing Translational Sciences (NCATS).
